According to PubChem BioAssay AID624172 (National Center for Advancing Translational Sciences (NCATS), 2012):
About 25 (0.007%) of roughly 380,000 compounds were called active. Calls follow the shape of the dose curve; as a rule, active = well fitted activation curve with a large enough effect; inconclusive = small, poorly fitted or top-dose-only effect; inactive = no such curve, though single readings can be large or run the other way. Only a sample is shown. Square brackets hold non-standard residues; d marks the D form. Side chains are listed from the residue outwards. Peptide text beside a SMILES is read from it. * marks the point of attachment. X1 = CCC(C)C(N)C1=NC(C(=O)*)CS1; Orn = NCCC[CH](N)C(=O)O

target: Glucagon-like peptide 1 receptor (Homo sapiens) (UniProt P43220); experiment: qHTS of GLP-1 Receptor Agonists; conditions: HEK293 GLP-1R CRE-luciferase, luminescence, 4-6 h, cells express a hypersensitive GLP-1R form; series mostly up to 45.6 µM; activation: at the top concentration; also: % of control where 0% means no effect
From the text: The overall goal of this project was to develop a novel assay for discovering small molecule ligands for class B1 G protein-coupled receptors (GPCRs). Very few agonists (or inverse agonists) with generally weak activity for this entire group of physiologically important receptors are known to date. To establish proof-of-principle that this critical bottleneck can be overcome with a suitable screening approach, our studies focused on the class B1 receptor for glucagon-like peptide-1 (GLP-1R), a potential therapeutic target for diabetes and neurodegenerative disease.
The assay was developed in a "mix and measure" format using a cell-based functional readout. Toward this goal, stably transfected HEK293 cell clones were established that co-express (i) a cAMP-responsive luciferase reporter gene, and (ii) GLP-1Rs that upon ligand interaction either stimulate (agonists) or inhibit (inverse agonists) luciferase activity. In different cell lines to be used for screening, expressed GLP-1Rs are specifically optimized for high sensitivity detection of either weak agonists (hypersensitive receptor) or inverse agonists (constitutively active receptor mutant). In addition, control cell lines were developed that express either the cAMP-responsive reporter gene without recombinant GLP-1Rs (enabling initial exclusion of GLP-1R independent effects of candidate probes), or the reporter gene together with wild type GLP-1Rs (for confirmation of probe activity at this receptor), or the reporter gene in combination with the constitutively active orphan receptor GPR119 (enabling initial exclusion of GLP-1R independent inhibitory effects of candidate inverse agonists).
To that end, this assay was optimized for 1536-well format and screened against the MLSMR.
NIH Molecular Libraries Probe Production Network [MLPCN]
NIH Chemical Genomics Center [NCGC]
PI Name: Martin Beinborn, Tufts Medical Center
In a white solid 1536-well plate, 6 uL of cells are dispensed in DMEM without phenol red, 10% Nu serum, and 1% pen-strep medium. The plates are then incubated for 12 hours at 37 deg C at 5% CO2 before 23 nL of compounds are added. After a 4-6 hr incubation at37 deg C and 5% CO2, 3 uL of detection reagent are added and after a 12 min incubation at RT, a luminescent read is obtained on the ViewLux.

Glucagon-like peptide 1 receptor (Homo sapiens), sequence (P43220 whole entry, looked up): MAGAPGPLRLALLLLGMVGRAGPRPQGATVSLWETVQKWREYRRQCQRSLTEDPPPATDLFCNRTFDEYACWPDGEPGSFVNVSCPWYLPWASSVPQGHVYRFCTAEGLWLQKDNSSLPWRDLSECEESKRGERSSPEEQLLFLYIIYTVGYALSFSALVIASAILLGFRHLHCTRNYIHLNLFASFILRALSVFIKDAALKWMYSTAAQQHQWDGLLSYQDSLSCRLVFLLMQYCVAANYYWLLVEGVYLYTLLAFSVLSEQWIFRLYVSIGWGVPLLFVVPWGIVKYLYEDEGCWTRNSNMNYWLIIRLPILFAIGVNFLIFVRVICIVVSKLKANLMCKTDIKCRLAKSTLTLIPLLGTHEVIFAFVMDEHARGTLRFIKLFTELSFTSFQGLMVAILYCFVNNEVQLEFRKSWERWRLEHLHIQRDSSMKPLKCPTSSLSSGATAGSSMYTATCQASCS

activation, inactive:
COc1cccc(CNC(=O)c2ccc3c(Cl)c4c(nc3c2)CCCC4)c1 -2.18%
COc1cccc(C(=O)NC2(C(F)(F)F)C(=O)Nc3c2c(=O)[nH]c(=O)n3-c2ccc(C)cc2)c1 (configuration not stated) -1.9%
Cc1ccc(C)c(N2CCN(C(=O)CN3C(=O)COc4ccc(S(=O)(=O)N5CCCCCC5)cc43)CC2)c1 0.958%
CCn1cc(C(=O)N(C)Cc2ccccc2)c(=O)c2cc(S(=O)(=O)N3CCCCCC3)ccc21 1.72%
Cc1cccc(Cc2c(C)nc3nc(SCc4ccccc4Cl)nn3c2C)c1 -0.0641%
Oc1ccccc1-c1nc2ccc(Cl)cn2c1Nc1ccc2c(c1)OCCO2 0.836%
COc1cc(C(=O)Nc2ccc(OCc3cc(=O)n4cc(C)sc4n3)cc2)cc(OC)c1OC 0.983%
COc1ccc(NC(=O)C2CCCN(S(=O)(=O)c3cccc4nonc34)C2)cc1Cl (configuration not stated) 1.17%
CCC(C)[C@@H](N)C(=O)O (some centres not stated) -4.44%
CCCc1c2oc(C(=O)O)cc(=O)c2cc2c(=O)cc(C(=O)O)n(CC)c12 2.28%
CCCCCCCCCCCCCCCCO 7.22%
O=S(O)CNc1ccc(S(=O)(=O)c2ccc(NCS(=O)O)cc2)cc1 -1.51%
CCCN(CC)[C@@H](CC)C(=O)Nc1c(C)cccc1C 12.7%
CN1CC(O)c2cc(N=NC(N)=O)c(O)cc21 (configuration not stated) 4.42%
O=C(Cn1nc(C(F)(F)F)c2c1CCCC2)Nc1ccc(Cl)cc1 -5.59%
CCOc1ccc(OCC)c(NC(=O)CN(c2ccc(C)cc2)S(=O)(=O)c2c(C)n[nH]c2C)c1 -3.92%
CCOC(=O)c1ccc(NC2=CC(c3ccc(OCC)cc3)N(c3ccc(C(=O)OCC)cc3)C2=O)cc1 (configuration not stated) 6.97%
CN(Cc1ccccc1)c1ncnc2onc(-c3ccc(F)cc3)c12 19.7%
O=C(Nc1ccc(O)cc1)c1ccccc1O -6.64%
O=P(O)(O)OC[C@H](O)CO 3.23%
COc1cccc(NC(=O)C2CCN(c3cc(C)nc4c(-c5ccc(Cl)cc5)c(C)nn34)CC2)c1 1.15%
COC(=O)CC1Oc2ccccc2-n2cc(-c3ccccc3)nc21 (configuration not stated) 1.91%
CCOC(=O)c1cccc(NS(=O)(=O)c2cn(C)c(C)n2)c1 7.08%
CCOc1ccc(N(CC)C(=O)C2CCN(S(=O)(=O)c3cccc4nonc34)CC2)cc1 0.873%
COc1ccnc(C[S@@](=O)[C@@H]2Nc3ccc(OC(F)F)cc3N2)c1OC 7.88%
O=C(Nc1c(-c2ccc(F)cc2)nc2ccccn12)c1cccc(F)c1 0.824%
CC1(C)OC2CO[C@]3(COS(N)(=O)=O)OC(C)(C)OC3C2O1 (some centres not stated) 10.6%
COC(=O)c1scc(-c2ccccc2)c1S(=O)(=O)Nc1ccccc1 -3.22%
COc1ccc(C)cc1NC(=O)C(=O)NCCc1sc(-c2cccc(C)c2)nc1C 14.1%
COc1ccc(-c2noc(CCC(=O)N(C)c3ccccc3C)n2)cc1 -0.858%
C/C=C/C=N/NC(=O)c1ccncc1 0.223%
COc1ccc2cc(CNc3ccc(OC)c(OC)c3)c(=O)n(CC(=O)Nc3ccccc3F)c2c1 -0.472%
COc1cc2[nH]c(C)c(CCN3CCN(c4ccccc4)CC3)c2cc1OC 1.59%
COC(=O)C1=C(c2ccccc2)c2ccccc2S(=O)(=O)N1CC(=O)Nc1ccccc1C(F)(F)F -1.05%
COc1cc(C(CC(=O)NCCC(C)C)N2Cc3ccccc3C2=O)cc(OC)c1OC (configuration not stated) -3.2%
CC1(C)[C@H](O[C@H]2O[C@H](C(=O)O)[C@@H](O)[C@H](O)[C@H]2O[C@@H]2O[C@H](C(=O)O)[C@@H](O)[C@H](O)[C@H]2O)CC[C@@]2(C)[C@H]1CC[C@]1(C)[C@H]2C(=O)C=C2[C@H]3C[C@@](C)(C(=O)O)CC[C@]3(C)CC[C@]21C -3.71%
CCc1cccc(NC(=O)CSc2nccn2C)c1 -3.15%
CO[C@H]1C[C@@H](O[C@@H]2[C@@H](C)O[C@@H](O[C@@H]3/C(C)=C/CC4C[C@@H](C[C@]5(C=C[C@@H](C)[C@H](C6CCCCC6)O5)O4)OC(=O)[C@@H]4C=C(C)[C@@H](O)[C@H]5OC/C(=C\C=C\[C@@H]3C)[C@]54O)C[C@H]2OC)O[C@@H](C)[C@@H]1O -0.686%
CCC(C)C(N)C1=NC(C(=O)NC(CC(C)C)C(=O)NC(CCC(=O)O)C(=O)NC(C(=O)NCCCCC2NC(=O)C(CC(N)=O)NC(=O)C(CC(=O)O)NC(=O)C(Cc3cnc[nH]3)NC(=O)C(Cc3ccccc3)NC(=O)C(C(C)CC)NC(=O)C(CCCN)NC2=O)C(C)CC)CS1 (stereo not drawn) (cyclo(DNK([Ile-Glu-Leu-X1])[Orn]IFH); configuration not given here) -2.39%
COc1ccc(Cl)cc1NC(=O)Cn1c(=O)c2ccccc2n2nncc12 -0.325%
Cc1ccc(CNC(=O)Cn2c(=O)ccc3cc(S(=O)(=O)N4CCCC4)ccc32)cc1 -1.49%
CCc1ccccc1NC(=O)Cn1c(=O)n(-c2cccc(C)c2)c(=O)c2c1c1cc(OC)ccc1n2C -2.18%
CCOc1ccc(NS(=O)(=O)c2ccc(N)cc2)nn1 9.6%
Cc1ccc(-c2nnc(SCc3ccccc3C)o2)cc1 4.83%
O=C(/C=C/c1cccc(F)c1)NC1CC1 -0.0663%
CCOC(=O)c1ccccc1NC(=O)CCc1c(C)nc2c(c1C)c(=O)n(C)c(=O)n2C -0.702%
Cc1cc(C)cc(NC(=O)Cn2c(=O)c3ccccc3n3nncc23)c1 0.209%
FCOC(C(F)(F)F)C(F)(F)F -1.76%
COc1ccccc1N1CCN(c2ncnc3onc(-c4ccc(F)cc4)c23)CC1 -0.0304%
Cc1ccc(C)c(N2CCN(S(=O)(=O)c3ccc4c(c3)C(C(C)C)C(=O)N4)CC2)c1 (configuration not stated) 4.77%
NCCCCC(N)C(=O)O (configuration not stated) -3.9%
Cn1c(=O)nc2n(-c3ccc(Br)cc3)c3cccc(Cl)c3cc-2c1=O -2.12%
Cc1ccc(-n2nnnc2CNC(=O)c2ccccc2C)cc1C 0.615%
COc1ccc(NC(=O)Cn2c(=O)n(Cc3ccc(C(=O)NCc4ccccc4Cl)cc3)c(=O)c3ccccc32)cc1 2.1%
Cc1cccc(NC(=O)CSc2nc3c([nH]c4ccccc43)c(=O)n2-c2cc(C)cc(C)c2)c1 3.1%
CC1(C)OC2CC(=O)OC[C@@]23C1CC(=O)[C@]1(C)C3CC[C@@]2(C)C(c3ccoc3)OC(=O)C3O[C@@]321 (some centres not stated) -3.73%
Cc1ccc(C(=O)CSc2nc(-c3ccccc3)nc3c2CCCC3)c(C)c1 -7.64%
